# From PubChem BioAssay AID1224921 (Broad Institute, 2016)
# Hit rate of the full screen: of about 1,400 compounds, about 350 (25%) were called active. About 2% were inconclusive and are not listed. Not all results are given here. Measured potencies and affinities stand elsewhere. Unmarked numbers belong to inactive results. No rule for the calls is given here.
# Assay: C. difficile growth inhibition, confirmation, 4-point retest (AID 1224921);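 also: plate controls were DMSO wells for no effect and levofloxacin 16 µg/mL wells for full effect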
# Conditions: Clostridioides difficile clinical isolate growth, OD600, 24 h, active compounds read low; at 30 µM unless noted
row,Structure (SMILES),max activity
1,CN(C)C(=O)c1ccc(-c2ccc([C@@H]3[C@@H](CO)N(C(=O)C4CCCCC4)[C@H]3C#N)cc2)cc1,-13.2% [at 0.5 µM]
2,C[C@H]1CCCCO[C@@H](CN(C)C(=O)Nc2ccc(C(F)(F)F)cc2)[C@@H](C)CN([C@@H](C)CO)C(=O)c2cc(NS(=O)(=O)c3ccc(Cl)cc3)ccc2O1,12.1%
3,C[C@H](CO)N1C[C@H](C)[C@H](CN(C)C(=O)Nc2ccc(C(F)(F)F)cc2)OCCCC[C@H](C)Oc2ccc(NS(=O)(=O)c3ccc(Cl)cc3)cc2C1=O,14.5%
4,COc1ccc(NC(=O)Nc2cccc3c2O[C@H](CN(C)C(=O)NC2CCCCC2)[C@@H](C)CN([C@H](C)CO)C3=O)cc1,-16%
5,CO[C@H]1CN(C)C(=O)c2cc(NS(=O)(=O)c3ccc(Cl)cc3)ccc2OC[C@@H](C)N(C(=O)NC(C)C)C[C@@H]1C,11.8%
6,C[C@H](O)C#Cc1ccc2c(c1)O[C@@H](CN(C)C(=O)c1ccccc1)[C@@H](C)CN([C@@H](C)CO)S2(=O)=O,-12.7%
7,C[C@H](CO)N1C[C@H](C)[C@@H](CN(C)Cc2ccccn2)Oc2cc(C3=CCCCC3)ccc2S1(=O)=O,33.3%
8,C[C@@H]1CN([C@@H](C)CO)C(=O)Cc2cc(N(C)C)ccc2O[C@H]1CN(C)Cc1ccccc1,9.89%
9,CO[C@@H]1CN(C)C(=O)c2cc(NC(=O)NC(C)C)ccc2OC[C@H](C)N(C)C[C@@H]1C,-5.88%
10,CCS(=O)(=O)Nc1ccc2c(c1)OC[C@H](C)NC[C@@H](C)[C@@H](OC)CN(C)C2=O,10.9%
11,CN(C)C(=O)c1ccc(-c2ccc([C@@H]3[C@@H](C#N)N(C(=O)C4CC4)[C@H]3CO)cc2)cc1,19.6% [at 1.95 µM]
12,O=C(Nc1cc(F)ccc1F)N[C@H]1CC[C@H](CC(=O)N2CCc3ccccc3C2)O[C@@H]1CO,-10.9% [at 8 µM]
13,C[C@@H]1CN([C@@H](C)CO)C(=O)c2cc(NC(=O)Nc3ccc(C(F)(F)F)cc3)ccc2O[C@@H](C)CCCCO[C@@H]1CN(C)C,6.76% [at 8 µM]
14,C[C@@H]1CN([C@@H](C)CO)C(=O)c2cc(NC(=O)Nc3ccc(C(F)(F)F)cc3)ccc2O[C@@H](C)CCCCO[C@H]1CN(C)C,31.7% [at 8 µM]
15,C[C@H](CO)N1C[C@H](C)[C@@H](CN(C)Cc2ccc(C(F)(F)F)cc2)OCCCC[C@H](C)Oc2ccc(NC(=O)CCCN(C)C)cc2C1=O,16.3%
16,C[C@@H]1CN([C@@H](C)CO)C(=O)c2cc(NC(=O)CCCN(C)C)ccc2O[C@@H](C)CCCCO[C@@H]1CN(C)Cc1ccc(C(F)(F)F)cc1,-16.2% [at 1.95 µM]
17,CCCN(C)C[C@H]1OCCCC[C@H](C)Oc2ccc(NC(=O)Nc3cccc4ccccc34)cc2C(=O)N([C@@H](C)CO)C[C@H]1C,13.8%
18,C[C@@H]1CN([C@@H](C)CO)C(=O)c2ccccc2-c2ccccc2CO[C@H]1CN(C)C(=O)CCN(C)C,-7.53% [at 0.5 µM]
19,CO[C@H]1O[C@H](CO)[C@@H](OC(=O)Nc2cccc(F)c2)[C@H](OC(=O)Nc2ccc3c(c2)OCO3)[C@H]1OC(=O)Nc1ccc2c(c1)OCO2,8.7%
20,C[C@H](CO)N1C[C@H](C)[C@@H](CN(C)CC2CCCCC2)Oc2ccc(NC(=O)Cc3cn(C)c4ccccc34)cc2CC1=O,22.1% [at 1.95 µM]

row,Structure (SMILES),max activity
1,CCCNC(=O)Nc1ccc2c(c1)C(=O)N(C)C[C@H](OC)[C@H](C)CN(C)[C@@H](C)CO2,-3.68% [at 0.5 µM]
2,C[C@@H]1CN([C@H](C)CO)C(=O)c2c(c3ccccc3n2C)-c2ccccc2CO[C@@H]1CN(C)C(=O)N[C@H](C)c1ccccc1,9.23% [at 35 µM]
3,CCCNC(=O)Nc1ccc2c(c1)C(=O)N(C)C[C@@H](OC)[C@@H](C)CN(CC1CCCC1)[C@@H](C)CO2,-4.03% [at 1.95 µM]
4,O=C(C[C@@H]1CC[C@@H]2[C@H](COC[C@H](O)CN2CC2CCCCC2)O1)NCc1ccc(Cl)cc1,22.4% [at 8 µM]
5,CO[C@H]1CN(C)C(=O)c2ccc(NC(=O)c3ccc(F)cc3)cc2OC[C@H](C)N(C(=O)CN(C)C)C[C@H]1C,-10.1%
6,O=C(C[C@H]1C[C@H]2c3cc(NC(=O)CC4CC4)ccc3O[C@H]2[C@@H](CO)O1)NCc1cccc(F)c1,-3.04% [at 1.95 µM]
7,Cc1ccc(-c2ccc3c(c2)O[C@H](CN(C)Cc2ccncc2)[C@H](C)CN([C@H](C)CO)S3(=O)=O)cc1,34.8%
8,C[C@H](CO)N1C[C@H](C)[C@H](CN(C)Cc2cccc(C(=O)O)c2)OCc2ccccc2-c2c(n(C)c3ccccc23)C1=O,-7.45% [at 0.5 µM]
9,CC1=CC2(CO)C(=O)[C@]3(CO3)[C@H]1[C@H]1[C@]2(C)C=C(CO)C(=O)[C@]12CO2,15.6%
10,Cc1ccc(F)cc1S(=O)(=O)N[C@@H]1CCN(Cc2ccc(OC(C)C)cc2)C1,34.7% [at 8 µM]
11,C[C@@H]1CN([C@H](C)CO)C(=O)c2c(c3ccccc3n2C)-c2ccccc2CO[C@H]1CN(C)C(=O)c1ccncc1,18.8%
12,COc1ccccc1-c1ccc2c(c1)O[C@H](CN(C)C(=O)c1ccccc1)[C@H](C)CN([C@@H](C)CO)S2(=O)=O,42.3%
13,C[C@H](CO)N1C[C@H](C)[C@@H](CN(C)S(=O)(=O)c2ccsc2)OCc2ccccc2-c2ccccc2C1=O,26.8%
14,CO[C@@H]1CN(C)C(=O)c2ccc(NS(=O)(=O)CC(F)(F)F)cc2OC[C@@H](C)N(C(=O)NC(C)C)C[C@H]1C,14.6%
15,Cc1noc(C)c1NC(=O)N(C)C[C@@H]1Oc2ccc(NC(=O)CCCCCC(=O)Nc3ccccc3N)cc2C(=O)N([C@@H](C)CO)C[C@@H]1C,-8.05% [at 1.8 µM]
16,CO[C@H]1CN(C)C(=O)c2cc(NC(=O)NC3CCCCC3)ccc2OC[C@@H](C)N(CCc2ccccc2)C[C@H]1C,25.3%
17,CC(C)CC#Cc1ccc2c(c1)O[C@H](CN(C)Cc1ccncc1)[C@@H](C)CN([C@H](C)CO)S2(=O)=O,17.5%
18,C[C@@H]1CN([C@@H](C)CO)C(=O)c2cc(/C=C/c3ccccc3)cnc2O[C@H]1CN(C)C(=O)CN(C)C,18%
19,COCC#Cc1ccc2c(c1)O[C@@H](CN(C)Cc1ccncc1)[C@@H](C)CN([C@H](C)CO)S2(=O)=O,17.6%
20,O=C(NCCc1ccccc1)[C@H]1[C@H](CO)[C@H]2Cn3c(cccc3=O)[C@@H]1N2C(=O)C1CC1,-7.04%

row,Structure (SMILES),max activity
1,C[C@H](CO)N1C[C@H](C)[C@@H](CN(C)Cc2cccnc2)Oc2cc(C#CC3CC3)ccc2S1(=O)=O,21.4%
2,CCCN1C[C@@H](C)[C@H](OC)CN(C)C(=O)c2cc(NC(=O)c3ccc4c(c3)OCO4)ccc2OC[C@H]1C,14.6% [at 35 µM]
3,C[C@@H]1CN([C@H](C)CO)C(=O)c2ccccc2-c2ccccc2CO[C@H]1CN(C)C(=O)CCN(C)C,-7.05% [at 0.5 µM]
4,COc1ccc(CN(C)C[C@H]2Oc3ccc(NC(=O)Nc4ccc(C(F)(F)F)cc4)cc3C(=O)N([C@@H](C)CO)C[C@H]2C)cc1,-5.09% [at 0.5 µM]
5,CO[C@@H]1CN(C)C(=O)c2ccc(NS(=O)(=O)c3ccccc3C)cc2OC[C@H](C)N(S(C)(=O)=O)C[C@H]1C,-9.59% [at 8 µM]
6,CNC[C@@H]1Oc2cc(-c3cccnc3)ccc2S(=O)(=O)N([C@H](C)CO)C[C@H]1C,14.8%
7,C[C@H]1CN([C@@H](C)CO)C(=O)c2ccccc2-c2ccccc2CO[C@H]1CN(C)S(=O)(=O)c1ccsc1,-19.4%
8,Cc1ccc(-c2ccc3c(c2)O[C@H](CN(C)Cc2cccnc2)[C@H](C)CN([C@H](C)CO)S3(=O)=O)cc1,17.6%
9,CCCNC(=O)Nc1ccc2c(c1)C(=O)N(C)C[C@H](OC)[C@@H](C)CN(C)[C@@H](C)CO2,4.84% [at 8 µM]
10,COCCNC(=O)C[C@@H]1CC[C@H]2[C@@H](COc3ccc(NS(=O)(=O)c4ccc(Cl)cc4)cc3C(=O)N2C)O1,14.3%
11,CC(C)Cc1ccc(CN2CC[C@@H](NS(=O)(=O)c3ccccc3)C2)cc1,-12% [at 0.5 µM]
12,CCCNC(=O)Nc1ccc2c(c1)C(=O)N(C)C[C@H](OC)[C@@H](C)CN(C(C)=O)[C@H](C)CO2,-7.56% [at 1.95 µM]
13,CO[C@H]1CN(C)C(=O)c2ccc(NS(=O)(=O)c3ccc(C)cc3)cc2OC[C@H](C)N(C(=O)NC(C)C)C[C@H]1C,-11.4% [at 1.95 µM]
14,C/C=C/c1ccc2c(c1)O[C@H](CN(C)C(=O)c1ccc(F)cc1)[C@H](C)CN([C@@H](C)CO)S2(=O)=O,18.5%
15,CO[C@H]1CN(C)C(=O)c2cc(NC(C)=O)ccc2OC[C@@H](C)N(Cc2nccs2)C[C@H]1C,-12.5% [at 8 µM]
16,CO[C@@H]1CN(C)C(=O)c2cc(NC(C)=O)ccc2OC[C@H](C)N(CC2CCCCC2)C[C@@H]1C,16.5%
17,CC(=O)N[C@H]1CC[C@@H](CCNC(=O)Nc2ccc(C(F)(F)F)cc2)O[C@H]1CO,10.2% [at 7.5 µM]
18,CC(=O)N[C@@H]1CC[C@H](CCNC(=O)Nc2ccc(C(F)(F)F)cc2)O[C@@H]1CO,16.8% [at 8 µM]
